Screening data: PubChem, SRMLSC
MRP resist rev: reverses drug resistance mediated by MRP. differential viability (reversal), % at 10 µM. AID 602. H69AR cells + 2 uM doxorubicin, CellTiter-Glo, 72 h. 85,000 compounds, 0.04% hits;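 active = viability drop by adding the cancer drug above about 55%, with treated viability meeting a 40% cutoff, limit read from the data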;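 note: viability without doxorubicin minus viability with 2 µM doxorubicin for each compound; larger differential means the compound sensitizes cells more to doxorubicin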
MRP-1 activ: MRP-1 activation; H69AR cells + doxorubicin, viability rescue, CellTiter-Glo; viability increase, % at 10 µM; 140,000 compounds, 0.61% hits; AID 799;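 active = viability gain under doxorubicin at or above a set limit, the compound median plus 3 SD, cut at about 4.7% in these data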;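 note: MRP-1 overexpressing cells given doxorubicin 25 µM after compound pretreatment; 18-22 h compound pretreatment then 72 h with doxorubicin before readout; 0% = doxorubicin-only wells and 100% = vehicle-treated cells without doxorubicin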
Numbers without * were called inactive; / = no result shown. Most compounds without a hit are left out; they make up all but 0.65% or so of the library.

SMILES	MRP resist rev	MRP-1 activ
Cc1cccc(N2CCN(C(=O)Cc3ccc(-n4c(=O)[nH]c5ccsc5c4=O)cc3)CC2C)c1 (stereo not given)	/	-1
CCOC(=O)CN1C(=O)CSc2ccccc21	/	-3
Clc1ccccc1Cn1nnc2c(NCC3CC3)ncnc21	10	0
O=C(CSc1ncn[nH]1)c1ccc2c(c1)OCCO2	3	0
N#CCSc1nc2cc(C(=O)N3CCC(C(N)=O)CC3)ccc2c2nc3ccccc3n12	-22	6.1*
CCOc1ccc(NCc2nnc(SCC(=O)Nc3nc(-c4ccccc4)cs3)n2-c2ccccc2)cc1	/	-5
Cc1nc2ccccc2c(=O)n1/N=C/c1c(O)ccc2oc3c(c12)CCCC3	-14	5.9*
C=C(Cl)COc1ccc2c(CC)cc(=O)oc2c1	13	2
N/C(Cc1cccs1)=N\OC(=O)COc1ccccc1	3	2
Cc1nc(-c2ccc(NS(C)(=O)=O)cc2)cs1	2	-1
COc1ccc(-c2cc(C(=O)Nc3sc4c(c3C#N)CCCC4)c3ccccc3n2)cc1	/	6.0*
CCC(Sc1nc2ccccc2s1)C(=O)Nc1nnc(C)s1 (stereo not given)	/	10*
CCOc1ccc(-c2c(=O)n(OCc3ccc([N+](=O)[O-])cc3)c3ccccc3[n+]2[O-])cc1	/	0
O=C(CN1CCN(C(=O)c2c(F)cccc2F)CC1)Nc1ccccc1F	13	0
COc1ccc(NC(=O)c2c(F)cccc2F)cc1S(=O)(=O)Nc1ccc(Br)cc1	/	6.3*
Cc1ccc(CC2SC(=O)NC2=O)cc1Cl (stereo not given)	2	4.8*
O=c1oc2ccccc2cc1-c1csc(NN=C2CCCCC2)n1	/	0
Cc1ccc(CN2CCc3c(OCc4ccc(F)cc4)cccc3C2=O)cc1	/	1
Cc1ccc(/C(O)=C2/C(=O)C(=O)N(CCCn3ccnc3)C2c2ccccn2)cc1 (stereo not given)	-7	-1
Cc1ccc(O)c(-c2cc(C(=O)Nc3ccc(S(=O)(=O)Nc4nc(C)cc(C)n4)cc3)[nH]n2)c1	/	-2
Cn1cnnc1SCc1ccc(C(=O)N=Nc2c(O)n(C)c3ccccc23)cc1	/	-1
COC(=O)CCCCCNc1ccc(C(=O)OC)cc1N	-2	0
Cc1nnc(NC(=O)C2COc3ccccc3O2)s1 (stereo not given)	6	2
COc1ccc2c(c1)CCc1sc(NC(=O)c3ccco3)nc1-2	-8	0
CCOC(=O)c1c(/N=C/C2=C(O)CC(C)(C)CC2=O)sc(C)c1C	/	-3
SMILES	MRP resist rev	MRP-1 activ
CC1=NN(c2ccc(C)cc2C)C(=O)C1C(c1ccccc1O)C1C(=O)N(c2ccc(C)cc2C)N=C1C (stereo not given)	/	5.6*
Cc1c(N2C(=O)/C(=C/c3ccccc3)SC2=S)c(=O)n(-c2ccccc2)n1C	/	8.0*
Cn1c(=O)n(C/C=C/c2ccccc2)c(=O)c2c1nc1n2CCCN1c1ccc(F)cc1	4	5.3*
Cc1ccc(S(=O)(=O)N2CCN(c3nc(C)c4c(c3C#N)CC(C)(C)OC4)CC2)cc1	/	6.1*
CCOC(=O)c1cc(-c2ccccc2)sc1NC(=O)C(C)Sc1nnnn1C (stereo not given)	5	4
O=c1c2c([nH]c3ccc(Br)cc13)CCCC2	-31	/
O=C1NC(=Nc2ccccc2)SC1Cc1cccc(Cl)c1Cl (stereo not given)	/	5.7*
C=CCOC(=O)C(C#N)c1nc2ccccc2nc1N1CCN(c2ccccc2OCC)CC1 (stereo not given)	5	5.2*
COc1cc(S(=O)(=O)Nc2cccc(C)c2)ccc1NC(=O)c1ccncc1	/	5.2*
CC(C)(C)c1cc(N)on1	/	-2
N#CC(C#N)=C(Nc1ccc(F)cc1)SCc1cccc(F)c1	/	-5
COc1ccc(C(C)=O)cc1CSc1nnc(Nc2ccccc2C)s1	/	6.0*
COc1cccc(/C=N/NC(=O)CNC(=O)C2COc3ccccc3O2)c1O (stereo not given)	/	9.6*
COc1cc(-c2nc(-c3cccc(C)c3)no2)cc(OC)c1OC	-3	1
N=C(N)SCc1ccc(Cl)cc1Cl	/	5.2*
Cc1ccc(/C=C2/SC(=S)N(CCC(=O)N3CCN(c4ccccc4)CC3)C2=O)cc1	/	4
CN=c1scc(C)n1/N=C/c1ccc(O)c(O)c1O	-21	12*
O=C(Nc1ncn[nH]1)c1cc(S(=O)(=O)Nc2ccc(Cl)cc2)ccc1Cl	/	1
Cn1c(=O)n(C/C=C/c2ccccc2)c(=O)c2c1nc1n2CCCN1Cc1ccccc1	28	3
FC(F)(F)c1ccc(N2CCN(c3ncnc4c3nnn4Cc3ccccc3Cl)CC2)cc1	-4	-1
O=C(Nc1ccc2c(c1)C(=O)N(c1ccccc1)C2=O)C1CCCO1 (stereo not given)	10	-3
O=C1/C(=C\c2ccco2)SC(=S)N1c1ccccc1	/	4.7*
N#CCCN(C(=O)COC(=O)c1ccc(CNS(=O)(=O)c2ccc(F)c(Cl)c2)cc1)c1ccc(F)cc1	/	-3
CN(C)Cc1cc(CCNC(=O)c2ccc(Cl)cc2)ccc1O	0	0
CC(SC1=NCCS1)C(=O)Nc1nnc(-c2ccc(F)cc2)s1 (stereo not given)	-5	-1
SMILES	MRP resist rev	MRP-1 activ
COc1ccc(-n2c(C)cc(C(=O)CN3C(=O)NC4(CCCc5sccc54)C3=O)c2C)cc1 (stereo not given)	/	2
N#Cc1nc(COc2ccc(Br)cc2)oc1N1CCCCCC1	8	6.5*
CCOC(=O)c1ccc(Oc2nc(N(C)C)nc(N(C)C)n2)cc1	14	3
CN(C(=O)c1c(Br)cnn1C)C12CC3CC(CC(C3)C1)C2	/	-3
Oc1c(C=C2N=c3ccccc3=N2)sc(=S)n1-c1ccc(F)cc1	/	9.2*
O=C(CNC(=O)c1cccc(F)c1)N/N=C/c1cccc([N+](=O)[O-])c1	/	-1
CC(=O)Oc1c(/C=C(\C#N)C(N)=O)[nH]c2ccccc12	/	-1
CCNc1ccc(C(=O)OCC(=O)c2cc(C)n(Cc3ccc4c(c3)OCO4)c2C)cc1[N+](=O)[O-]	/	5.2*
S=C(c1ccc(-c2ccccc2Cl)o1)N1CCCCC1	/	5.3*
O=C(COC(=O)/C(=C/c1cccs1)c1cccs1)NC(c1ccccc1)c1ccccc1	/	-2
CCn1c(COc2ccc(Cl)cc2)nnc1SCc1nc2ccccc2[nH]1	-30	6.8*
O=C1N/C(=N/c2ccccn2)SC1Cc1ccccc1 (stereo not given)	2	2
O=C(COc1ccc(Cl)cc1)NCc1nnc(SCC(=O)N2CCCCC2)o1	8	1
COc1ccccc1OCC(=O)N1CCN(c2ccccc2OC)CC1	9	0
Cc1ccc(C(=O)NN2C(=O)/C(=C/c3cn(C)c4ccccc34)SC2=S)cc1	/	-4
COc1cccc(NC(=O)COC(=O)CNS(=O)(=O)c2c(F)cccc2F)c1	/	-2
CC(O)(CS(=O)(=O)Cc1ccccc1)C(=O)Nc1cccc(C(F)(F)F)c1 (stereo not given)	/	2
O=C(NC(=S)Nc1nc(-c2ccccc2)cs1)c1cccs1	/	-1
COc1cc(Cl)c(C)cc1NC(=O)CSc1cc(Cl)ccc1Cl	/	-3
CCOC(=O)c1c(NC(=O)CSc2ncn[nH]2)sc(C)c1C	5	15*
CCc1nnc(NC(=O)c2ccc(S(=O)(=O)N3CCCCCC3)cc2)s1	1	5.4*
Cc1ccc(S(=O)(=O)Cn2nnnc2C(c2ccccn2)N2CCN(c3ccccc3)CC2)cc1 (stereo not given)	/	0
Cn1c(N)c(C(=O)COC(=O)c2cc(-c3ccccc3)nc3ccccc23)c(=O)n(Cc2ccccc2)c1=O	/	2
CCOC(=O)c1c(-c2ccc(F)cc2)csc1NC(=O)c1c(-c2ccccc2)noc1C	/	7.5*
Cc1nnc(NC(=O)c2ccco2)s1	0	5.6*
